{"source": "PubChem BioAssay", "note": "Activity calls are given as the source filed them.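 Rule for the calls, unless noted: active = luciferase signal above three times the same-plate solvent-only control wells; inactive = the rest.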", "data": [{"biological_target": "NAD(+) hydrolase SARM1 (Homo sapiens) (UniProt Q6SZW1)", "sequence (Q6SZW1 whole entry, looked up)": "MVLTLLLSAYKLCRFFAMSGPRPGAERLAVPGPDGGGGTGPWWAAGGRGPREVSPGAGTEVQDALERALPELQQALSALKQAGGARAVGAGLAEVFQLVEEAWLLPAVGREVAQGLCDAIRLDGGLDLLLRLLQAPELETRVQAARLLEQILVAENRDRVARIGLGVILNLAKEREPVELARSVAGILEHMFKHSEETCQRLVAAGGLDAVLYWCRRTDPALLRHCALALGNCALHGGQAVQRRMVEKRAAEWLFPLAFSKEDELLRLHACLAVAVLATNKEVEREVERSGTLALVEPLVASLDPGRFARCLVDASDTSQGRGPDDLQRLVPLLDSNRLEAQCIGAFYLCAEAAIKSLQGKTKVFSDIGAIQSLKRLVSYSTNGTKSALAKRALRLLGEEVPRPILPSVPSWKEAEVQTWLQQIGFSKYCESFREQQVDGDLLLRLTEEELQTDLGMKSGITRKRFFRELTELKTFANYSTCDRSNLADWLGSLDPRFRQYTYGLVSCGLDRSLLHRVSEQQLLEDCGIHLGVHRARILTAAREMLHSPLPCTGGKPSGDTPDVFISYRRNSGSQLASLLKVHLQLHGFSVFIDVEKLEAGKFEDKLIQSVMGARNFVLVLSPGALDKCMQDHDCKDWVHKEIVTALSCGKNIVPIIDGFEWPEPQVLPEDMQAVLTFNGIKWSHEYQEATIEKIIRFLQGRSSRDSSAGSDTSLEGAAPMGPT", "experiment": "SARM1 TIR NADase inhibitors, cell lysate, NAD-Glo luminescence (AID 1508614;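 active = compound whose remaining NAD level is above about 45 nM, limit read from the data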;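 note: higher remaining NAD means stronger inhibition of SARM1 NADase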)", "settings": "SAM-TIR HEK293T lysate NADase, at 1 µM, stronger effect = higher value", "values": [{"molecule": "CO[C@@]1(NC(=O)C2SC(=C(C(N)=O)C(=O)O)S2)C(=O)N2C(C(=O)O)=C(CSc3nnnn3C)CS[C@@H]21", "note": "(stereo not given in full)", "remaining NAD": "10 nM (inactive)"}, {"molecule": "CC1(C)S[C@@H]2[C@H](NC(=O)[C@H](NC(=O)N3CCNC3=O)c3ccccc3)C(=O)N2[C@H]1C(=O)O", "remaining NAD": "10 nM (inactive)"}, {"molecule": "N#Cc1ccc2[nH]cc(CCCCN3CCN(c4ccc5oc(C(N)=O)cc5c4)CC3)c2c1", "remaining NAD": "10 nM (inactive)"}, {"molecule": "Cc1c(OCC(F)(F)F)ccnc1C[S@@](=O)c1nc2ccccc2[nH]1", "remaining NAD": "53 nM (active)"}]}, {"biological_target": "Mitogen-activated protein kinase 7 (Homo sapiens) (UniProt Q13164)", "sequence (Q13164 whole entry, looked up, the tested form may be a part)": "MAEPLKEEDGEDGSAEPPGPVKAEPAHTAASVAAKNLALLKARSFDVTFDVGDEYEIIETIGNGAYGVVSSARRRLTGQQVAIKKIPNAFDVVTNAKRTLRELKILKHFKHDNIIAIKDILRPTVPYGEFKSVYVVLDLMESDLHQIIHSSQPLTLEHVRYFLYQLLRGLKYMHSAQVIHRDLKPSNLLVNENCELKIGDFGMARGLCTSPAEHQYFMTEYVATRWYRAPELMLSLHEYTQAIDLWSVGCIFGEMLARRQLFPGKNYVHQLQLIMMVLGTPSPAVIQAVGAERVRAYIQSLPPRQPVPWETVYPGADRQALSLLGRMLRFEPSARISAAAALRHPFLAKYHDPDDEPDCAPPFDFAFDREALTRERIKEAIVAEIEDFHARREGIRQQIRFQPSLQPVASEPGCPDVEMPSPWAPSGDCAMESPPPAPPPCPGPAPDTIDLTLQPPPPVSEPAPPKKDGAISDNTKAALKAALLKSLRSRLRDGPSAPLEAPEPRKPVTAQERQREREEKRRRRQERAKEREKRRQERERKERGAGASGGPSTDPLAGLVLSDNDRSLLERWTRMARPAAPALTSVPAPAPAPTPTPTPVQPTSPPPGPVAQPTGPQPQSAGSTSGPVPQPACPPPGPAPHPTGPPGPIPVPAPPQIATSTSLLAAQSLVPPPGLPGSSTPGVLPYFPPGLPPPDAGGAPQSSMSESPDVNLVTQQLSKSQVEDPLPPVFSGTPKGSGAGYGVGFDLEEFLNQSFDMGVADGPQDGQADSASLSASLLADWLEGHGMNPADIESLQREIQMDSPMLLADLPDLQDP", "experiment": "ERK5 transactivation activators in reporter cells, primary screen, cell-based, HTS (AID 1508626);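 note: luciferase driven by Gal4-ERK5 fusion binding five Gal4 sites before minimal TATA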", "settings": "HeLa Gal4-ERK5 transactivation, 18 h, at 5 µM, stronger effect = higher value", "values": [{"molecule": "NC[C@H]1O[C@H](O[C@H]2[C@H](O)[C@@H](O[C@H]3O[C@H](CO)[C@@H](O)[C@H](N)[C@H]3O)[C@H](N)C[C@@H]2N)[C@H](O)[C@@H](O)[C@@H]1O", "luciferase signal": "40 AU (inactive)"}, {"molecule": "C[C@]12CC[C@@H]3c4ccc(OS(=O)(=O)O)cc4CC[C@H]3[C@@H]1CCC2=O", "luciferase signal": "76 AU (inactive)"}, {"molecule": "CC(C)[N+]1(C)[C@@H]2CC[C@H]1CC(OC(=O)C(CO)c1ccccc1)C2", "note": "(stereo not given in full)", "luciferase signal": "44 AU (inactive)"}, {"molecule": "CO[C@H]1C[C@H](O[C@H]2[C@H](C)[C@@H](O[C@@H]3O[C@H](C)C[C@H](N(C)C)[C@H]3OC(C)=O)[C@@H](C)C[C@@]3(CO3)C(=O)[C@H](C)[C@@H](OC(C)=O)[C@@H](C)[C@@H](C)OC(=O)[C@@H]2C)O[C@@H](C)[C@@H]1OC(C)=O", "luciferase signal": "232 AU (inactive)"}, {"molecule": "C[C@@H]1CCC[C@H](C)N1NC(=O)c1ccc(Cl)c(S(N)(=O)=O)c1", "luciferase signal": "100 AU (inactive)"}, {"molecule": "CC1(C)S[C@@H]2[C@H](NC(=O)[C@H](NC(=O)N3CCNC3=O)c3ccccc3)C(=O)N2[C@H]1C(=O)O", "luciferase signal": "60 AU (inactive)"}]}]}
